Data from article PMC13541613, “GHT-SELEX demonstrates unexpectedly high intrinsic sequence specificity and complex DNA binding of many human transcription factors”.

Key:
Test in all cases: HT-SELEX; 20 mM HEPES pH 7, 140 mM KCl, 5 mM NaCl, 1 mM K2HPO4, 2 mM MgSO4, 100 uM EGTA, ZnSO4, 0.1% Tween20; room temperature, 1 h; high values mean tight binding
Settings in all cases: protein: ivt; tags: eGFP (N-terminal); dsDNA, one strand shown
ZNF721 full-length = ZNF721 full-length (Homo sapiens, UniProt Q8TF20-2 1-923)
Method in brief: (§1)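 Tagged transcription factor, expressed in HEK293 lysate or cell-free extract as a full-length protein or DNA-binding-domain fragment, was held on beads. It bound a randomized 40-base DNA library during 1 h at room temperature in low-stringency HEPES/KCl buffer with Tween20. Eluted DNA went through successive PCR cycles and Illumina sequencing of ~3 million 60 bp reads per sample. A higher relative k-mer count in the selected reads denotes tighter binding.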

ZNF721 DBD1 = ZNF721 DBD1 (Homo sapiens, UniProt Q8TF20-2 29-461)
Method in brief: as §1

ZNF721 DBD2 = ZNF721 DBD2 (Homo sapiens, UniProt Q8TF20-2 395-923)
Method in brief: as §1

ZNF721 DBD2, sequence (Q8TF20 383-911): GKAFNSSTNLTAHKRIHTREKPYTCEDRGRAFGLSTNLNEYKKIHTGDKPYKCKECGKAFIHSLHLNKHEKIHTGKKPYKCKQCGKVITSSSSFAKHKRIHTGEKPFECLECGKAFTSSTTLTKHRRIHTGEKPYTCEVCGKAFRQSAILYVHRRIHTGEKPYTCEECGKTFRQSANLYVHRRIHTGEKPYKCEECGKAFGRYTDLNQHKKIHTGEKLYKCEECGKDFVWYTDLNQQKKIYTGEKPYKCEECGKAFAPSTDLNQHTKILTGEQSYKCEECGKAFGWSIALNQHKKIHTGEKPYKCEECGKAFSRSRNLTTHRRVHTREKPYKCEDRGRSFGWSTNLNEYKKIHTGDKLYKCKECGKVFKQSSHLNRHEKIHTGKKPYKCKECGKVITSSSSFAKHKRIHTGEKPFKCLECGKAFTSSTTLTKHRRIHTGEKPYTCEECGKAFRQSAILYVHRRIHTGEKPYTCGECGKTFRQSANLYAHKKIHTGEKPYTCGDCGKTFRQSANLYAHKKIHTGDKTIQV
ZNF721 DBD1, sequence (Q8TF20 17-449): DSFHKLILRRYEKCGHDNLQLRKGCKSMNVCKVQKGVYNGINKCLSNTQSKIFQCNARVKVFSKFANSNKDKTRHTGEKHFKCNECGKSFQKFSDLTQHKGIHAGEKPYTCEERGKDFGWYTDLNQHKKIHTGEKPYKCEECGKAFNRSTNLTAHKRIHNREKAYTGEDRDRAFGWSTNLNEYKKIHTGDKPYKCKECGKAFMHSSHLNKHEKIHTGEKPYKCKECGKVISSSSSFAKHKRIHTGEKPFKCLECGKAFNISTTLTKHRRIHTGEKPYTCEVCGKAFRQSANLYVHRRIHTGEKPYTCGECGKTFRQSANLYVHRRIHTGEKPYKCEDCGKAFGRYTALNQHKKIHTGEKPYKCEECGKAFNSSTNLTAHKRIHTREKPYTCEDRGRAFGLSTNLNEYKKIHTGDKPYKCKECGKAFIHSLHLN
ZNF721 full-length, sequence (Q8TF20 other isoform, or with tags, fused parts or gaps): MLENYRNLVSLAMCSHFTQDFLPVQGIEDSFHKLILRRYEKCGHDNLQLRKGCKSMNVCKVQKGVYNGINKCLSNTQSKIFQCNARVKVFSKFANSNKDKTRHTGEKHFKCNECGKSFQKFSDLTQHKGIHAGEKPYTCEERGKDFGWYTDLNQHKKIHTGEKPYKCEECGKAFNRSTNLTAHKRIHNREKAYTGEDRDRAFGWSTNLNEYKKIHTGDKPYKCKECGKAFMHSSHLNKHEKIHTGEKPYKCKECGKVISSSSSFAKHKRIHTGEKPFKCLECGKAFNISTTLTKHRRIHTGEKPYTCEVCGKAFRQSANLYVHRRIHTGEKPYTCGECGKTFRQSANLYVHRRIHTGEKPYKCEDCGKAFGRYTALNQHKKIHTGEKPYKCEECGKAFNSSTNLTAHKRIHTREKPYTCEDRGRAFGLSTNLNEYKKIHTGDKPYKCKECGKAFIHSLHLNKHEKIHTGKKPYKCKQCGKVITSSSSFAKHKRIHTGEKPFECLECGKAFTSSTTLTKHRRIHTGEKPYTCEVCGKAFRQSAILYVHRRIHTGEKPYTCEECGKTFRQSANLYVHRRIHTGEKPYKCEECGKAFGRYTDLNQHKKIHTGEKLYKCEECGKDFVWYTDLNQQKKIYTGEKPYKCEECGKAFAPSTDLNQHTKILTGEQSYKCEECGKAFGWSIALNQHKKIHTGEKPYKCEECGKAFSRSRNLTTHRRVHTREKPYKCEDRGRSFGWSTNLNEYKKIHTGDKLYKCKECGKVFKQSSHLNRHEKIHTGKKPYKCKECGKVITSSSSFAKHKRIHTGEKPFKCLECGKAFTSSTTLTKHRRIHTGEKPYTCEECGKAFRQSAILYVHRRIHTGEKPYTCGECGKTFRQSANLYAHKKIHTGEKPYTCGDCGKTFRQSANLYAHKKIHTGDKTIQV

Sequence | binding signal (ZNF721 full-length) | binding signal (ZNF721 DBD1) | binding signal (ZNF721 DBD2)
CGCCCCCCTC | 0.116 relative 10-mer count | 0.00422 relative 10-mer count | 0.00204 relative 10-mer count
CCCGCCCCTC | 0.127 relative 10-mer count | 0.00633 relative 10-mer count | 0.00144 relative 10-mer count
ACCCCTCCCC | 0.189 relative 10-mer count | 0.00688 relative 10-mer count | 0.00216 relative 10-mer count
GCCCACCCCA | 0.142 relative 10-mer count | 0.00505 relative 10-mer count | 0.00971 relative 10-mer count
CCCCCCCAAC | 0.155 relative 10-mer count | 0.0044 relative 10-mer count | 0.00791 relative 10-mer count
AACCCCACCC | 0.141 relative 10-mer count | 0.00294 relative 10-mer count | 0.00156 relative 10-mer count
AAAAAAAAAA | 0.186 relative 10-mer count | 0.0189 relative 10-mer count | 0.0538 relative 10-mer count
CCCCATCCCC | 0.231 relative 10-mer count | 0.0083 relative 10-mer count | 0.0036 relative 10-mer count
CCCTCCCCCA | 0.192 relative 10-mer count | 0.00881 relative 10-mer count | 0.00839 relative 10-mer count
AAAAAAAGGC | 0.162 relative 10-mer count | 0.00225 relative 10-mer count | 0.117 relative 10-mer count
CCACCTCCCC | 0.278 relative 10-mer count | 0.0134 relative 10-mer count | 0.00336 relative 10-mer count
CCCTCCCGCC | 0.161 relative 10-mer count | 0.00716 relative 10-mer count | 0.00503 relative 10-mer count
ACCACCACCC | 0.189 relative 10-mer count | 0.00679 relative 10-mer count | 0.00611 relative 10-mer count
ACCACCCCCA | 0.142 relative 10-mer count | 0.00505 relative 10-mer count | 0.00204 relative 10-mer count
CCCCACTCCC | 0.157 relative 10-mer count | 0.00688 relative 10-mer count | 0.00216 relative 10-mer count
CCGCCCCCCA | 0.141 relative 10-mer count | 0.0066 relative 10-mer count | 0.00252 relative 10-mer count
AGCATATCCA | 0.107 relative 10-mer count | 0.0108 relative 10-mer count | 0.102 relative 10-mer count
CTCCCCGCCC | 0.131 relative 10-mer count | 0.00583 relative 10-mer count | 0.00372 relative 10-mer count
CCCACGCCCC | 0.233 relative 10-mer count | 0.00729 relative 10-mer count | 0.00384 relative 10-mer count
CCGAAAAAAA | 0.115 relative 10-mer count | 0.0118 relative 10-mer count | 0.0585 relative 10-mer count

Sequence | binding signal (ZNF721 full-length) | binding signal (ZNF721 DBD1) | binding signal (ZNF721 DBD2)
AAAAGCTGCC | 0.103 relative 10-mer count | 0.0372 relative 10-mer count | 0.00108 relative 10-mer count
CAAAAAAACA | 0.365 relative 10-mer count | 0.00349 relative 10-mer count | 0.263 relative 10-mer count
CCACGCCACC | 0.105 relative 10-mer count | 0.00353 relative 10-mer count | 0.00443 relative 10-mer count
AGGGTATCCA | 0.133 relative 10-mer count | 0.00858 relative 10-mer count | 0.224 relative 10-mer count
CCTTCCCCCC | 0.104 relative 10-mer count | 0.00472 relative 10-mer count | 0.00264 relative 10-mer count
CAACCACCCC | 0.13 relative 10-mer count | 0.00486 relative 10-mer count | 0.00252 relative 10-mer count
AAAAAAAGAG | 0.126 relative 10-mer count | 0.00949 relative 10-mer count | 0.0578 relative 10-mer count
CCGTCCACCC | 0.103 relative 10-mer count | 0.00472 relative 10-mer count | 0.0036 relative 10-mer count
AGGGGGGCGG | 0.108 relative 10-mer count | 0.00417 relative 10-mer count | 0.0012 relative 10-mer count
CCCACCCATC | 0.112 relative 10-mer count | 0.00514 relative 10-mer count | 0.00587 relative 10-mer count
TAAAAAAAAA | 0.115 relative 10-mer count | 0.0133 relative 10-mer count | 0.0464 relative 10-mer count
AAAGGCATAC | 0.129 relative 10-mer count | 0.00142 relative 10-mer count | 0.123 relative 10-mer count
ACCCCCCGCC | 0.137 relative 10-mer count | 0.00555 relative 10-mer count | 0.00384 relative 10-mer count
ACCTCCCCCC | 0.151 relative 10-mer count | 0.00578 relative 10-mer count | 0.00216 relative 10-mer count
CCACGTCCCC | 0.11 relative 10-mer count | 0.00376 relative 10-mer count | 0.00252 relative 10-mer count
ACCCCCCCCC | 0.143 relative 10-mer count | 0.00362 relative 10-mer count | 0.0018 relative 10-mer count
CCACCGCCAC | 0.12 relative 10-mer count | 0.00394 relative 10-mer count | 0.00599 relative 10-mer count
CCACCCCCTC | 0.182 relative 10-mer count | 0.00982 relative 10-mer count | 0.00312 relative 10-mer count
GAAAAAAAAA | 0.142 relative 10-mer count | 0.0136 relative 10-mer count | 0.0513 relative 10-mer count
GTGGTGGGGA | 0.14 relative 10-mer count | 0.00674 relative 10-mer count | 0.00443 relative 10-mer count

Sequence | binding signal (ZNF721 full-length) | binding signal (ZNF721 DBD1) | binding signal (ZNF721 DBD2)
CCCCGTCCCC | 0.212 relative 10-mer count | 0.00789 relative 10-mer count | 0.00192 relative 10-mer count
AGCGTATCCA | 0.221 relative 10-mer count | 0.0368 relative 10-mer count | 0.31 relative 10-mer count
AAAGAAGCGT | 0.12 relative 10-mer count | 0.0739 relative 10-mer count | 0.00348 relative 10-mer count
CACACCCCCC | 0.146 relative 10-mer count | 0.00514 relative 10-mer count | 0.0018 relative 10-mer count
ACCCACCCCG | 0.133 relative 10-mer count | 0.00491 relative 10-mer count | 0.00264 relative 10-mer count
CGCCCCACCA | 0.117 relative 10-mer count | 0.00362 relative 10-mer count | 0.00312 relative 10-mer count
CCCCCAACCC | 0.233 relative 10-mer count | 0.00775 relative 10-mer count | 0.00168 relative 10-mer count
CCCGCCCCCG | 0.13 relative 10-mer count | 0.00482 relative 10-mer count | 0.00144 relative 10-mer count
CCCCCTGCCC | 0.154 relative 10-mer count | 0.00628 relative 10-mer count | 0.00192 relative 10-mer count
AAAAAAGCAT | 0.343 relative 10-mer count | 0.0588 relative 10-mer count | 0.067 relative 10-mer count
ACAAAAAACA | 0.143 relative 10-mer count | 0.00197 relative 10-mer count | 0.172 relative 10-mer count
CCCCACCCAA | 0.134 relative 10-mer count | 0.00431 relative 10-mer count | 0.00491 relative 10-mer count
ATGGGTGGGG | 0.109 relative 10-mer count | 0.00427 relative 10-mer count | 0.00372 relative 10-mer count
CCCCCACCCA | 0.256 relative 10-mer count | 0.00931 relative 10-mer count | 0.00348 relative 10-mer count
CCCCTTCCCC | 0.162 relative 10-mer count | 0.00702 relative 10-mer count | 0.00192 relative 10-mer count
TAAAAAAACA | 0.162 relative 10-mer count | 0.00234 relative 10-mer count | 0.134 relative 10-mer count
CACCGCCCAC | 0.123 relative 10-mer count | 0.00482 relative 10-mer count | 0.00372 relative 10-mer count
CTAAAAAAAA | 0.107 relative 10-mer count | 0.0111 relative 10-mer count | 0.0533 relative 10-mer count
CCCACCGCCC | 0.319 relative 10-mer count | 0.0135 relative 10-mer count | 0.00551 relative 10-mer count
ACCCCACCTC | 0.104 relative 10-mer count | 0.00527 relative 10-mer count | 0.0024 relative 10-mer count
